# Records with an inconclusive call do not appear. A call without a number means that no potency is given here. Activity calls are given as the source filed them. Calls follow the shape of the dose curve; as a rule, active = well fitted inhibition curve with a large enough effect; inconclusive = small, poorly fitted or top-dose-only effect; inactive = flat fitted curve, though single readings scatter.
# Target: Glutathione peroxidase 1 (Homo sapiens) (UniProt P07203)
# Assay: Primary qHTS Assay for Inhibitors of Recombinant Selenoprotein Glutathione Peroxidase 1 (GPX1) (AID 1845191); also: nearly all actives have a fitted effect of over 65% in size
# Details: recombinant GPX1, GR-coupled NADPH fluorescence, 15 min; series mostly up to 48.8 µM
# Outline: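 GR-coupled assay: compounds preincubated 30 min at room temperature with GPX1, then reaction started with CHP; final 10 nM GPX1, 1 mM GSH, 0.5 mM CHP, 0.5 mM NADPH, 100 nM GR, 0.01% BSA, pH 7.5 Tris buffer. NADPH fluorescence (340/450 nm) read at 0 and 15 min.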
# Chain of Glutathione peroxidase 1 (Homo sapiens) (P07203 whole entry, looked up): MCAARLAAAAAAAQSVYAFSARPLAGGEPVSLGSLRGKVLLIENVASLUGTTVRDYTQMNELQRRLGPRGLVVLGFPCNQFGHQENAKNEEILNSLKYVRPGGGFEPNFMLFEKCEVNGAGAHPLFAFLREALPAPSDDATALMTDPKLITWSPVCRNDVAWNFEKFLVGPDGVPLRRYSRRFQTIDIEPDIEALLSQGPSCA
row,SMILES,Potency
1,C=C1/C(=C/C=C2\CCC[C@]3(C)[C@@H]([C@H](C)CCCC(C)(C)O)CC[C@@H]23)C[C@@H](O)[C@@H](OCCCO)[C@@H]1O,inactive
2,CC1(COc2ccc(N3CCC(Oc4ccc(OC(F)(F)F)cc4)CC3)cc2)Cn2cc([N+](=O)[O-])nc2O1 (stereo not given),inactive
3,O=C(Cn1c(=O)oc2cc(S(=O)(=O)N3CCCCC3)ccc21)NCc1ccc(Cl)cc1,inactive
4,COc1ccc(OC)c(N2C(=O)C(Cl)=C(N3CCCCC3)C2=O)c1,inactive
5,CNCCN1CCC(OCc2ccccc2)CC1,inactive

# — PubChem BioAssay (NCATS)
